# Source: PubChem BioAssay (several laboratories)
# MEKK2 mut-MEK5: signal of MEK5 binding to mutant human MEKK2 PB1 domain | percent response, % at 10 µM | bead flow cytometry, Alexa488-MEK5 binding to MEKK2 mutant | 290,000 tested, 0.35% active; in the data active means percent response above about 24%, passing the limit was not always enough
# NTR1 agonist: agonists of human neurotensin receptor NTR1 | P30989 | NTR1-U2OS beta-arrestin-GFP spot imaging, agonist mode | activation, % at 20 µM | 330,000 tested, 0.17% active | AID 493036;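 active means activation at or above 40% of the spot to cytoplasm intensity ratio, with at least 20 cells analyzed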
# MEKK2 WT-MEK5: raises or lowers MEK5 binding to wildtype human MEKK2 PB1 domain; 290,000 tested, 1.1% active; Q9Y2U5; bead flow cytometry, Alexa488-MEK5 binding to MEKK2 WT; actives lie on both sides; binding response (% of control), % at 10 µM; in the data active means binding response below about 67% or above about 130%
# TMEM16A inh: mouse TMEM16A channel inhibition, primary screen; Q8BHY3; 310,000 tested, 1.2% active; HEK293 TMEM16A/YFP iodide influx fluorescence, ionomycin; AID 588511; normalized B-score (activity score, 25-100; higher = stronger inhibition) at 10 µM;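 active means ratio plate-corrected score three or more library SD toward inhibition, starting fluorescence score within five deviations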;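 further: score derived from kinetic fluorescence span divided by baseline fluorescence per well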
# Target sequence (Q8BHY3 whole entry, looked up): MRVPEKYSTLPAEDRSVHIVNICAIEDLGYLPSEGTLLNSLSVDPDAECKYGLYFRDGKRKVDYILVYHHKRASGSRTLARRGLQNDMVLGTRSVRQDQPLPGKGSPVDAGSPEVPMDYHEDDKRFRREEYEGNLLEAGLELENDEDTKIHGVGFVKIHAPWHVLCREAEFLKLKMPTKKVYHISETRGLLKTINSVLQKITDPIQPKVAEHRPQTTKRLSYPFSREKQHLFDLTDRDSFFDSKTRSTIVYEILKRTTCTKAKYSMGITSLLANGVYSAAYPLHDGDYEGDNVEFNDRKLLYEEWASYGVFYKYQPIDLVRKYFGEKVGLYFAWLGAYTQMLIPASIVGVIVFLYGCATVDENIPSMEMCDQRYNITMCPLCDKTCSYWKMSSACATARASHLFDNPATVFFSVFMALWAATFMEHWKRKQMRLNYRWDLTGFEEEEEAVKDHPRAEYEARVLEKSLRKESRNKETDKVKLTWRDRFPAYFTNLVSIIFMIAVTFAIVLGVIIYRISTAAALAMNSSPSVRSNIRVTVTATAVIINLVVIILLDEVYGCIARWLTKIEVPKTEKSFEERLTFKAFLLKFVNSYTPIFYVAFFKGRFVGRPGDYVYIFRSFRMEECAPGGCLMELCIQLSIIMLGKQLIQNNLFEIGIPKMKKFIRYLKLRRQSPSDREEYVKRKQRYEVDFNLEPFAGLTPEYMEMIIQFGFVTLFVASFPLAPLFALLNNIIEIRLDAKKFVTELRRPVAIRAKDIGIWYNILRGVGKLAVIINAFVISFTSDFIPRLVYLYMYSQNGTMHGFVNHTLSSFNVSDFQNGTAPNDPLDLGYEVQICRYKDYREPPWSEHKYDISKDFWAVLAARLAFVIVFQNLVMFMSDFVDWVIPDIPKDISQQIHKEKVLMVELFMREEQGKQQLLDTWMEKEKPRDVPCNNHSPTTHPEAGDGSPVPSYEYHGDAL
# TMEM16A act: mouse TMEM16A channel activation, primary screen. AID 623877. Q8BHY3. B-score at 10 µM. 340,000 tested, 0.3% active. HEK293 TMEM16A/YFP-H148Q/I152L, iodide quench fluorescence; stronger effect = lower value;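 active means fluorescence-ratio B-score plate-corrected deviation score at least 3 library SD below zero, with starting fluorescence score within 5 deviations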;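 further: channel opened by trigger with iodide after compound preincubation; score built on the fluorescence ratio of max minus min over baseline; more negative score means more quench and so TMEM16A activation or potentiation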
# MEKK3 PB1 HTS: MEKK3-MEK5 PB1 interaction, increase or decrease; Q99759; bead-based flow cytometry, Alexa488-MEK5 binding to MEKK3; actives lie on both sides; 0 = blocked by unlabeled MEK5, 100 = vehicle; binding response (% of control), % at 10 µM; 290,000 tested, 1.4% active;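 active means binding response more than 3 SD above or below the average of its plate-row segment, actives on both sides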;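 further: Alexa488 bead fluorescence after subtracting the streptavidin-only scavenger bead signal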
# Hits are given with their value; . = inactive; / = not tested or not shown. A selection: hits, their analogues and other compounds. The true share with any hit is near 3.4%.
SMILES,MEKK2 mut-MEK5,NTR1 agonist,MEKK2 WT-MEK5,TMEM16A inh,TMEM16A act,MEKK3 PB1 HTS
O=C(C/C=N/OCc1c(Cl)cccc1Cl)c1cnc(-c2ccccc2)s1,.,.,.,100,.,.
O=C(CN1C(=O)NC2NC(=O)NC21)N/N=C/c1ccc(F)cc1 (centres undefined),.,.,.,.,-7.5,.
CC(=O)c1sc(Nc2nc3ccc(F)cc3s2)nc1C,.,.,.,25,.,.
COc1ccc2ccccc2c1C1NC(=O)c2ccccc2N1 (centres undefined),/,/,/,/,.,/
CC(=O)c1ccc(NC(=S)NC(C)c2ccc(Cl)cc2Cl)cc1 (centres undefined),.,.,.,100,.,.
O=C(CSc1nnc(Cn2nnc3ccccc32)o1)N(Cc1ccc(Cl)cc1)c1ccccc1,.,.,.,100,.,.
Cc1cccc(CCN2C(Nc3ccccc3)=NC[C@@H]2CC(C)C)c1,/,.,/,.,-6.1,/
O=C(NCc1cccc(C(F)(F)F)c1)N1CCN(S(=O)(=O)c2ccccc2F)CC1,.,.,.,.,.,.
O=S(=O)(c1cccs1)N1CCN(C/C=C/c2ccccc2)CC1,.,.,.,.,.,.
O=C(Cn1c2c(c(=O)n3ncnc13)CCC2)N/N=C/c1cccs1,.,.,.,.,.,.
FC(F)(F)c1cc(CCN2CCNC[C@H]2Cc2cccc3ccccc23)cc(C(F)(F)F)c1,/,51,/,.,-9.7,/
O=C(O)C1=C[C@@H](c2ccccc2)C[C@@H](OCc2ccc(CO)cc2)O1,.,.,.,.,-13,.
CCCCn1cnc2c(c(-c3ccccc3)c(-c3ccccc3)n2Cc2ccco2)c1=N,.,.,.,100,.,.
CCOC(=O)C1CCN(S(=O)(=O)c2ccc(C(=O)OC)cc2)CC1,.,.,.,.,-13,.
COc1cccc(C2C3=C(N=c4s/c(=C\c5cccc(O)c5)c(=O)n42)c2ccccc2CC3)c1OC (centres undefined),.,.,.,.,.,133
CC(=O)c1ccc(NC(=S)NNC(=O)c2ccccc2[N+](=O)[O-])cc1,.,.,.,.,.,.
CCN(C(=O)c1cn(C)c(=O)c2cc(OC)c(OC)cc12)c1ccccc1C,.,.,.,.,.,.
CC(=O)NC1=NC(=O)/C(=C/c2cc(C)n(-c3cccc(C(=O)O)c3)c2C)S1,.,.,.,/,-6.38,.
CCN(CC)C(=O)N1CCc2ccccc21,.,.,.,.,.,.
CC1CN(c2ccc(C(=O)c3ccccc3C(=O)O)cc2[N+](=O)[O-])CC(C)O1 (centres undefined),.,.,.,.,.,.
O=C(Cn1cc(C(F)(F)F)ccc1=O)NCCc1ccc(Cl)cc1Cl,.,.,.,.,.,.
CCCCCCCC[n+]1cccc2c3ccccc3ccc21,.,.,.,100,.,.
CCN(CC)CCOC(=O)c1ccc(NC(=O)c2ccc(Cl)c(S(=O)(=O)N3CCCCCC3)c2)cc1,.,.,.,25,.,.
Cc1ccc(C)c(S(=O)(=O)NNC(=O)c2sc(NS(=O)(=O)c3ccccc3)nc2C)c1,.,.,.,.,.,.
CC(=O)OC1OCCOC1NC(=S)Nc1cccc(C(F)(F)F)c1 (centres undefined),.,.,.,.,.,.
SMILES,MEKK2 mut-MEK5,NTR1 agonist,MEKK2 WT-MEK5,TMEM16A inh,TMEM16A act,MEKK3 PB1 HTS
CCC(Sc1nc2cc(OC)c(OC)cc2c(=O)n1CCc1ccc(S(N)(=O)=O)cc1)C(=O)NCCOC (centres undefined),.,.,.,.,-4.7,.
O=C(COC(=O)C1CCCN1C(=O)c1cccs1)Nc1ccc2c(c1)OCO2 (centres undefined),.,.,.,.,-20,.
O=C(Nc1ccc2oc(Cc3ccc(Cl)cc3)nc2c1)c1cccnc1,.,.,.,.,.,.
CC1(C)CC[C@]2(C(=O)O[C@@H]3OC(CO)[C@@H](O)[C@H](O)[C@H]3O)CC[C@]3(C)C(=CCC4[C@@]5(C)CC[C@H](O[C@@H]6OC(C(=O)O)[C@@H](O)[C@H](O)[C@H]6O)C(C)(C)C5CC[C@]43C)[C@@H]2C1 (some centres undefined),/,.,/,/,-8.8,/
O=[N+]([O-])c1cccc(/C=C/c2ccncc2)c1,.,.,.,.,.,.
Cc1c2cnn(CC(=O)NC3CCCC3)c(=O)c2c(C)n1Cc1ccccc1,.,.,.,.,.,.
O=C(/C=C/c1ccc(O)c(O)c1)OCCc1ccccc1,.,.,.,100,.,.
Cc1csc2c(=O)sc(NC(=O)c3ccc(F)cc3)nc12,.,.,.,.,.,.
CC1Oc2ccccc2N(CC(=O)NC2CCCCC2)C1=O (centres undefined),.,.,.,.,.,.
COc1ccc(S(=O)(=O)Nc2ccc(S(=O)(=O)N3CCCCC3)cc2)cc1,.,.,.,.,.,.
Cc1cccc(C)c1OCC(=O)N/N=C/c1ccc2c(c1)OCO2,.,.,.,.,.,.
CC1=C/C(=C\c2ccc(Br)o2)C(=O)O1,.,.,.,.,.,.
CC[C@H](C)/C=C/C1=CC2=C(Cl)C(=O)[C@@]3(C)OC(=O)C(C(=O)[C@H](C)[C@@H](C)O)=C3C2=CO1,.,.,.,25,.,.
Cc1ccc(S(=O)(=O)N2CCOc3ccccc32)c(C)c1NS(C)(=O)=O,.,.,.,.,.,.
O=C(Nc1nc(-c2ccccc2)c(-c2ccccc2)s1)c1ccc(S(=O)(=O)N2CCCC2)cc1,/,.,/,.,.,/
Cc1ccc(C)c(Oc2nnnn2-c2ccccc2)c1,.,.,.,.,.,.
CCCCCC(=O)Nc1ccc(S(=O)(=O)Nc2nccc(C)n2)cc1,.,.,.,.,.,.
COc1ccccc1NS(=O)(=O)c1cc(NC(=S)Nc2cc(C)cc(C)c2)ccc1Cl,.,.,.,.,-5.6,.
CN1C(=O)/C(=C\c2cc(N=Nc3ccccc3)ccc2O)SC1=S,/,.,/,100,.,/
NNC(=O)c1cc2c(N3CCC(Cc4ccccc4)CC3)ncnc2s1,.,.,.,100,.,.
Cc1cccc(NC(=S)N2CCN(c3ccc(F)cc3)CC2)c1,.,.,.,.,.,.
Cc1cccc(NC(=O)C2CCN(S(=O)(=O)c3c(C)c(C)cc(C)c3C)CC2)n1,/,.,/,100,.,/
CCc1ccc(/C=C2/SC(=S)N(CCCC(=O)Nc3ccccc3C(=O)O)C2=O)cc1,.,.,.,100,.,.
Cc1cccc(NC(=S)NNc2cccc(Cl)c2)c1,.,.,.,.,.,.
CN(C)c1cc(Nc2ccc(O)cc2)c([N+](=O)[O-])c2nonc12,.,.,.,.,.,.
COc1ccc(OCC(=O)NNc2c3ccccc3nc3ccccc23)cc1,.,58.1,.,.,.,.
C/C(=N\Nc1nc2ccc(Cl)cc2o1)c1ccccc1,.,.,-3.0,.,.,.
O=C1CCN(C(=O)Nc2cccc(Cl)c2)N1,.,.,.,.,.,.
